This note sets out measurements from PubChem BioAssay (Tox21).

Values joined by “and” are separate entries in the source; they are usually repeats but may differ in a detail not shown here. Equal entries are not always repeated. A number with no mark means an inactive call. Records with an inconclusive call do not appear. Active and inactive are the calls of the source. The call rests on the fitted dose curve; in most records, active means well fitted curve in the direction sought with a large enough effect in the repeat runs; inconclusive means weak or mixed curves; inactive means no such curve, though single readings can be large; an effect the other way counts as inactive or inconclusive.

The nature of test [1]: qHTS RealTime-Glo MT Cell Viability Assay in HEK293 cells - 16 hour (AID 1224872). Further: top concentration of the series differs between compounds; nearly all actives have a fitted effect of over 50% in size. Put shortly:
(§1)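 HEK293 cells seeded with NanoLuc/prosubstrate reagent, rested 5 h at 37 C, then dosed and kept at 37 C up to 40 h. Nonlytic real-time luminescence from viable cells read at 0, 8, 16, 24, 32 and 40 h.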

Test [2] can be described thus: qHTS RealTime-Glo MT Cell Viability Assay in HepG2 cells - 8 hour (AID 1224873). Further: nearly all actives have a fitted effect of over 55% in size. Put shortly:
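HepG2 cells mixed with RealTime-Glo MT reagents (NanoLuc plus cell-permeant prosubstrate) were seeded at 600 cells/well, incubated 5 h at 37 C/5% CO2, then pinned with compounds in DMSO; nonlytic luminescence tracked viability during 40 h treatment.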

Test [3] is described as follows: qHTS RealTime-Glo MT Cell Viability Assay in HEK293 cells - 40 hour (AID 1224874). Further: nearly all actives have a fitted effect of over 50% in size. Further: potency means the concentration at half of the fitted maximal effect. Conditions: RealTime-Glo luminescence; max response: stronger effect = lower value. An outline of the steps:
(§2)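 Viable HEK293 cells reduce a cell-permeant prosubstrate; the product diffuses out and is consumed by NanoLuc in the medium to give light. Compounds went in after a 5 h incubation and plates were read over the treatment course.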
A general note: Quantitative high-throughput screening tests each substance at several concentrations.

The nature of test [4]: A CellTox Green Cytotoxicity Assay to monitor cytotoxicity in HEK293 cells - 24 hour (AID 1224875). Further: nearly all actives have a fitted effect of over 45% in size. Further: potency means the concentration at half of the fitted maximal effect. An outline of the steps: (§3)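 Fluorescence intensity, read at 0, 8, 16, 24, 32 and 40 h of compound treatment, reflected dye binding to DNA of dead HEK293 cells; compounds (23 nL, DMSO) were added 5 h after plating cells with reagent.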
Test [5] is described as follows: A CellTox Green Cytotoxicity Assay to monitor cytotoxicity in HepG2 cells - 16 hour (AID 1224876). Further: nearly all actives have a fitted effect of over 45% in size. Further: potency means the concentration at half of the fitted maximal effect. An outline of the steps: (§4)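 Using 1536-well format, dye-containing HepG2 suspension was seeded, allowed 5 h at 37 C/5% CO2, dosed by pintool with compounds, positive and negative controls, and imaged for fluorescence across 40 h.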
The nature of test [6]: qHTS RealTime-Glo MT Cell Viability Assay in HepG2 cells - 32 hour (AID 1224877). Further: nearly all actives have a fitted effect of over 55% in size. Further: potency means the concentration at half of the fitted maximal effect. An outline of the steps: (§5)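 HepG2 cells (600/well) were dispensed with RealTime-Glo reagents, incubated 5 h at 37 °C, then treated with compounds in DMSO for up to 40 h. Nonlytic NanoLuc luminescence reflecting viable cells was read at each stated time point.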
Test [7] is described as follows: A CellTox Green Cytotoxicity Assay to monitor cytotoxicity in HepG2 cells - 24 hour (AID 1224878). Further: nearly all actives have a fitted effect of over 45% in size. Further: potency means the concentration at half of the fitted maximal effect. Put shortly:
as §4

A short description of test [8]: A CellTox Green Cytotoxicity Assay to monitor cytotoxicity in HepG2 cells - 40 hour (AID 1224879). Further: nearly all actives have a fitted effect of over 40% in size. Further: potency means the concentration at half of the fitted maximal effect. An outline of the steps:
as §4

Test [9] in a line: qHTS RealTime-Glo MT Cell Viability Assay in HEK293 cells - 0 hour (AID 1224880). Further: nearly all actives have a fitted effect of over 45% in size. Further: potency means the concentration at half of the fitted maximal effect. Put shortly: as §2
Test [10] is described as follows: A CellTox Green Cytotoxicity Assay to monitor cytotoxicity in HEK293 cells - 32 hour (AID 1224881). Further: nearly all actives have a fitted effect of over 40% in size. Further: potency means the concentration at half of the fitted maximal effect. Put shortly:
as §3

Test [11] is described as follows: A CellTox Green Cytotoxicity Assay to monitor cytotoxicity in HepG2 cells - 0 hour (AID 1224882). Further: nearly all actives have a fitted effect of over 35% in size. Put shortly: as §4
Test [12] can be described thus: A CellTox Green Cytotoxicity Assay to monitor cytotoxicity in HepG2 cells - 32 hour (AID 1224883). Further: nearly all actives have a fitted effect of over 50% in size. Further: potency means the concentration at half of the fitted maximal effect. Put shortly: as §4
Test [13] is described as follows: A CellTox Green Cytotoxicity Assay to monitor cytotoxicity in HEK293 cells - 8 hour (AID 1224884). Further: nearly all actives have a fitted effect of over 35% in size. Further: potency means the concentration at half of the fitted maximal effect. Put shortly: as §3
The nature of test [14]: qHTS RealTime-Glo MT Cell Viability Assay in HepG2 cells - 16 hour (AID 1224885). Further: nearly all actives have a fitted effect of over 50% in size. Further: potency means the concentration at half of the fitted maximal effect. Put shortly:
as §5

Test [15] is described as follows: qHTS RealTime-Glo MT Cell Viability Assay in HEK293 cells - 24 hour (AID 1224886). Further: nearly all actives have a fitted effect of over 50% in size. Further: potency means the concentration at half of the fitted maximal effect. An outline of the steps:
as §1

The nature of test [16]: qHTS RealTime-Glo MT Cell Viability Assay in HEK293 cells - 8 hour (AID 1224887). Further: nearly all actives have a fitted effect of over 50% in size. Further: potency means the concentration at half of the fitted maximal effect. Put shortly: as §2
Test [17] is described as follows: A CellTox Green Cytotoxicity Assay to monitor cytotoxicity in HEK293 cells - 16 hour (AID 1224888). Further: nearly all actives have a fitted effect of over 35% in size. Put shortly: as §3
The nature of test [18]: qHTS RealTime-Glo MT Cell Viability Assay in HepG2 cells - 0 hour (AID 1224889). Further: nearly all actives have a fitted effect of over 50% in size. Further: potency means the concentration at half of the fitted maximal effect. An outline of the steps:
as §5

The nature of test [19]: A CellTox Green Cytotoxicity Assay to monitor cytotoxicity in HepG2 cells - 8 hour (AID 1224890). Further: nearly all actives have a fitted effect of over 45% in size. Further: potency means the concentration at half of the fitted maximal effect. Put shortly:
as §4

Test [20] in a line: A CellTox Green Cytotoxicity Assay to monitor cytotoxicity in HEK293 cells - 40 hour (AID 1224871). Further: nearly all actives have a fitted effect of over 45% in size. Further: potency means the concentration at half of the fitted maximal effect. An outline of the steps:
as §3
On the % scale 0 is the no-effect control and ±100 the full control effect.

In the case of `CCC(N)(CO)CO`, the Potency result in test [1], in test [2], in test [4], in [5], in test [6] and in test [7] was “inactive” in each case. Further, the Potency result in test [8], in [9], in test [10], in test [11], in test [12] and in test [13] was “inactive” in each case. In addition, the Potency result in test [14], in test [15], in test [16], in [17], in test [18] and in test [19] was “inactive” each time. For the same compound, in [3], the max response was 11.9%.

Regarding `CC1=C(C(=O)OC(C)C)C(c2cccc([N+](=O)[O-])c2)C(C(=O)OC2CN(C(c3ccccc3)c3ccccc3)C2)=C(N)N1` (stereo not given), the Potency result in [20], in test [4], in [9], in test [10] and in test [11] was “inactive” throughout. For the same compound, the Potency in [6] is 21.3 µM (active); in [7] it was 23.9 µM (active); in test [8] it was 23.9 µM (active); in [12], 23.9 µM (active); in test [14], 21.3 µM (active).

Take `COCCCC/C(=N\OCCN)c1ccc(C(F)(F)F)cc1`: the Potency result in [20], in [2], in test [4], in test [9], in [10] and in test [11] was “inactive” each time. Further, the Potency result in test [13], in test [14], in test [16], in test [18] and in [19] was “inactive” in each case. The Potency in [8] and in [12] was 26.8 µM (active) each time.

In the case of `CCCCCOc1ccccc1/C(=C\SC)n1ccnc1`, the Potency result in [20], in test [2], in test [4], in [5], in test [6] and in test [7] was “inactive” in each case. Besides, the Potency entry in test [9], in test [10], in test [11], in [12], in test [13] and in test [14] was “inactive” throughout. Moreover, the Potency entry in test [17], in test [18] and in test [19] was “inactive” throughout.

As for `CCCC1O[C@@H]2C[C@H]3[C@@H]4CCC5=CC(=O)C=C[C@]5(C)[C@H]4[C@@H](O)C[C@]3(C)[C@]2(C(=O)CO)O1` (stereo not given in full), the Potency result in test [20], in [2], in test [4], in [5], in test [6] and in [7] was “inactive” throughout. Moreover, the Potency entry in test [10], in [11], in test [12], in [13], in test [14] and in test [17] was “inactive” each time. In addition, the Potency entry in [19] is “inactive”. Besides, the Potency is 49 µM (active) in test [8]; 30.9 µM (active) in [9]; 7.77 µM (active) and 7.76 µM (active) in test [18].

`CCOc1ccc2nc3cc(N)ccc3c(N)c2c1`: the Potency in test [20] is 21.3 µM (active); in test [6], 8.49 µM (active); in [7], 23.9 µM (active); in [8] it was 6.01 µM (active); in test [12], 16.9 µM (active). Also, the Potency result in test [9], in test [11], in [13], in test [16], in test [18] and in test [19] was “inactive” each time.

On to `Nc1nc2ccccc2n1Cc1ccc(F)cc1`, for which the Potency entry in test [20], in test [2], in [4], in test [5], in test [6] and in [10] was “inactive” each time. In addition, the Potency entry in [11], in test [13], in [14], in test [16], in test [17] and in test [19] was “inactive” throughout. For the same compound, the Potency in [8] and in test [12] was 23.9 µM (active) each time.

As to `CC(C)(C)C1CCC(CC2=C(O)c3ccccc3C(=O)C2=O)CC1` (stereo not given), the Potency was 16.9 µM (active) in [20] and 21.3 µM (active) in test [10]. For the same compound, the max response in test [3] is -30%. Further, the Potency result in test [6], in test [9], in test [11], in [13], in test [14] and in [17] was “inactive” each time. Moreover, the Potency result in test [18] and in test [19] was “inactive” in each case.

`CCCCCCCCOc1ccccc1C(=O)Nc1ccc(C(=O)OCC[N+](C)(CC)CC)cc1`: the Potency is 26.8 µM (active) in [20]; 21.3 µM (active) in test [3]; 23.9 µM (active) in [4]; 23.9 µM (active) in test [5]; 26.8 µM (active) in [7]; 23.9 µM (active) in test [8]. Moreover, the Potency in test [10] is 23.9 µM (active); in test [12] it was 23.9 µM (active); in test [13] it was 23.9 µM (active); in test [19] it was 26.8 µM (active). Further, the Potency entry in test [16] and in test [18] was “inactive” each time.

Take `CC(=O)S[C@@H]1CC2=CC(=O)CC[C@]2(C)[C@H]2CC[C@@]3(C)[C@@H](CC[C@@]34CCC(=O)O4)[C@H]12`: the Potency entry in test [20], in [4], in test [5], in test [9], in test [11] and in [17] was “inactive” throughout. Moreover, the Potency result in test [18] and in test [19] was “inactive” each time. Moreover, the Potency in [8] and in [12] was 54.9 µM (active) in each case.

For `Cc1cc(=O)oc2cc(N(C)C)ccc12`, the Potency entry in test [20], in [4], in test [5], in test [6], in test [7] and in test [8] was “inactive” each time. Moreover, the Potency entry in [9], in test [10], in test [11], in [12], in test [13] and in test [16] was “inactive” each time. In addition, in test [19], the Potency result was “inactive”.

Turning to `CNCc1cc(F)ccc1Oc1ccc(Cl)c(Cl)c1`, the Potency was 49 µM (active) in test [20]; 43.6 µM (active) in test [3]; 49 µM (active) in test [4]; 54.9 µM (active) in [5]; 54.9 µM (active) in test [6]; 49 µM (active) in [7]. For the same compound, the Potency is 49 µM (active) in test [8]; 49 µM (active) in [10]; 49 µM (active) in test [12]; 49 µM (active) in [14]; 38.9 µM (active) in [15]. Moreover, the Potency result in test [11] is “inactive”.

Regarding `O=C(Nc1cccc([N+](=O)[O-])c1)c1cc2ccccc2cc1O`, the Potency entry in [20], in [2], in [4], in test [5], in test [6] and in [7] was “inactive” in each case. The Potency result in test [8], in [9], in test [11], in test [12], in [13] and in [14] was “inactive” in each case. Also, the Potency result in test [16], in [17], in test [18] and in test [19] was “inactive” in each case.

Take `O=C1c2c(O)ccc(Nc3ccc(CCO)cc3)c2C(=O)c2c([N+](=O)[O-])ccc(O)c21`: the Potency entry in [20], in test [4], in test [5], in test [6], in test [7] and in test [8] was “inactive” in each case. Also, the Potency entry in [9], in [10], in test [11], in test [12], in test [13] and in [17] was “inactive” in each case. For the same compound, the Potency result in [19] was “inactive”. The max response in [3] is -18.6%. Further, in [16], the Potency was 43.6 µM (active).

In the case of `Cc1[nH]cnc1C[C@H]1CCc2c(C)c3ccccc3n2C1=O`, the Potency was 47.8 µM (active) in test [20]; 23.9 µM (active) in test [3]; 47.8 µM (active) in test [4]; 42.6 µM (active) in [6]; 38 µM (active) in test [7]; 33.8 µM (active) in [8]. In addition, the values for the Potency in [10], in test [12] and in test [15] were 47.8 µM (active), 38 µM (active) and 33.8 µM (active), respectively. Moreover, the Potency entry in [9], in test [11], in test [17] and in test [18] was “inactive” throughout.
